In PubChem BioAssay AID1159580 (chemical genetic matrix, 2015):
Where “and” joins values, the source holds several entries; their conditions need not be identical. Equal entries are not always repeated. The whole screen tested about 5,500 compounds, of which about 2,000 (36%) were called active. Roughly 18% stayed inconclusive and do not appear here. Cut-off read from the data, not from the text of the source: active = normalized growth mostly below about 0.91 (no sharp cut-off); inconclusive = no clear call, values can overlap the other calls; inactive = mostly above about 0.92. The list shows a part of the results.

Assay: chemical genetic growth profiling, strain panel (AID 1159580);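 note: tested at 20 µM; growth read once vehicle control cultures reached saturation at 30 °C; 1 = growth at the plate median or of vehicle wells; lower values mean less growth of the strain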
Conditions: growth OD

Measured: normalized growth

COc1ccc2cc([C@H](C)C(=O)O)ccc2c1
inactive: S. cerevisiae deletion strains, locus YJR075W, strain HOC1, hits give low values 1.01 and 0.988 | S. cerevisiae deletion strains, locus YKL009W, strain mrt4, hits give low values 0.916 | S. cerevisiae deletion strains, locus YKL068W, hits give low values 0.983 | S. cerevisiae deletion strains, locus YKL085W, strain MDH1 (second series), hits give low values 0.977 | S. cerevisiae deletion strains, locus YKL085W, strain MDH1, hits give low values 0.977 | S. cerevisiae deletion strains, locus YKL160W, strain elf1, hits give low values 0.988 | S. cerevisiae deletion strains, locus YKL190W, strain CNB1, hits give low values 1 | S. cerevisiae deletion strains, locus YKR001C, strain vps1, hits give low values 0.943 | S. cerevisiae deletion strains, locus YKR026C, strain gcn3, hits give low values 0.983 | S. cerevisiae deletion strains, locus YKR091W, strain srl3, hits give low values 0.982 | S. cerevisiae deletion strains, locus YLL001W, strain dnm1, hits give low values 0.982 | S. cerevisiae deletion strains, locus YLL026W, hits give low values 0.997 | S. cerevisiae deletion strains, locus YLL041C, strain sdh2, hits give low values 0.971 | S. cerevisiae deletion strains, locus YLR027C, strain aat2, hits give low values 0.971 | S. cerevisiae deletion strains, locus YLR039C, strain RIC1, hits give low values 0.929 | S. cerevisiae deletion strains, locus YLR058C, strain SHM2, hits give low values 1.01 | S. cerevisiae deletion strains, locus YLR102C, strain apc9, hits give low values 0.986 | S. cerevisiae deletion strains, locus YLR221C, strain rsa3, hits give low values 0.993 | S. cerevisiae deletion strains, locus YLR258W, strain gsy2, hits give low values 0.982 | S. cerevisiae deletion strains, locus YLR262C, strain YPT6 (second series), hits give low values 0.944 | S. cerevisiae deletion strains, locus YLR262C, strain YPT6, hits give low values 0.903 | S. cerevisiae deletion strains, locus YLR268W, strain sec22, hits give low values 1.05 | S. cerevisiae deletion strains, locus YLR320W, strain mms22, hits give low values 0.955 | S. cerevisiae deletion strains, locus YLR330W, strain CHS5, hits give low values 0.997 | S. cerevisiae deletion strains, locus YLR342W, strain FKS1 (second series), hits give low values 0.98 | S. cerevisiae deletion strains, locus YLR342W, strain FKS1, hits give low values 0.967 | S. cerevisiae deletion strains, locus YLR357W, strain rsc2, hits give low values 0.963 | S. cerevisiae deletion strains, locus YLR370C, strain arc18, hits give low values 0.971 | S. cerevisiae deletion strains, locus YLR371W, strain rom2, hits give low values 0.989 | S. cerevisiae deletion strains, locus YLR384C, strain iki3, hits give low values 0.976 | S. cerevisiae deletion strains, locus YLR418C, strain cdc73, hits give low values 0.971 | S. cerevisiae deletion strains, locus YML016C, strain PPZ1, hits give low values 1 | S. cerevisiae deletion strains, locus YML032C, strain rad52, hits give low values 1 | S. cerevisiae deletion strains, locus YML120C, strain ndi1, hits give low values 0.99 | S. cerevisiae deletion strains, locus YML124C, strain tub3, hits give low values 0.992 | S. cerevisiae deletion strains, locus YMR058W, strain fet3, hits give low values 0.969 | S. cerevisiae deletion strains, locus YMR078C, strain ctf18, hits give low values 0.977 | S. cerevisiae deletion strains, locus YMR125W, strain sto1, hits give low values 0.972 | S. cerevisiae deletion strains, locus YMR129W, hits give low values 0.96 | S. cerevisiae deletion strains, locus YMR205C, strain PFK2, hits give low values 0.974 | S. cerevisiae deletion strains, locus YMR223W, strain ubp8, hits give low values 0.963 | S. cerevisiae deletion strains, locus YMR231W, strain pep5, hits give low values 0.987 | S. cerevisiae deletion strains, locus YMR263W, strain SAP30, hits give low values 1.01 and 0.996 | S. cerevisiae deletion strains, locus YMR307W, strain GAS1, hits give low values 0.955 | S. cerevisiae deletion strains, locus YNL067W, strain RPL9B, hits give low values 1.02 | S. cerevisiae deletion strains, locus YNL071W, strain lat1, hits give low values 0.96 | S. cerevisiae deletion strains, locus YNL128W, strain TEP1, hits give low values 0.996 and 0.976 | S. cerevisiae deletion strains, locus YNL153C, strain GIM3, hits give low values 1.02 and 1.01 | S. cerevisiae deletion strains, locus YNL175C, strain NOP13, hits give low values 0.964 | S. cerevisiae deletion strains, locus YNL183C, strain NPR1, hits give low values 0.88 | S. cerevisiae deletion strains, locus YNL197C, strain WHI3, hits give low values 0.963 | S. cerevisiae deletion strains, locus YNL209W, strain ssb2, hits give low values 0.978 | S. cerevisiae deletion strains, locus YNL224C, strain SQS1, hits give low values 0.978 | S. cerevisiae deletion strains, locus YNL233W, strain BNI4, hits give low values 1.02 | S. cerevisiae deletion strains, locus YNL248C, strain rpa49, hits give low values 0.977 | S. cerevisiae deletion strains, locus YNL250W, strain rad50, hits give low values 0.928 | S. cerevisiae deletion strains, locus YNL271C, strain bni1, hits give low values 0.938 | S. cerevisiae deletion strains, locus YNL307C, strain MCK1, hits give low values 0.98 | S. cerevisiae deletion strains, locus YNL322C, strain KRE1 (second series), hits give low values 0.938 | S. cerevisiae deletion strains, locus YNL322C, strain KRE1, hits give low values 1.01 and 0.995 | S. cerevisiae deletion strains, locus YNR049C, strain mso1, hits give low values 0.972 | S. cerevisiae deletion strains, locus YNR052C, strain pop2, hits give low values 0.969 | S. cerevisiae deletion strains, locus YOL006C, strain TOP1, hits give low values 1.06 | S. cerevisiae deletion strains, locus YOL012C, strain htz1 1.17 | S. cerevisiae deletion strains, locus YOL147C, strain pex11, hits give low values 0.994 | S. cerevisiae deletion strains, locus YOR001W, strain rrp6, hits give low values 0.957 | S. cerevisiae deletion strains, locus YOR061W, strain CKA2, hits give low values 1 | S. cerevisiae deletion strains, locus YOR069W, strain VPS5, hits give low values 1 | S. cerevisiae deletion strains, locus YOR070C, strain gyp1, hits give low values 0.978 | S. cerevisiae deletion strains, locus YOR080W, strain dia2, hits give low values 0.976 | S. cerevisiae deletion strains, locus YOR083W, strain WHI5 (second series), hits give low values 0.972 | S. cerevisiae deletion strains, locus YOR083W, strain WHI5, hits give low values 1.01 | S. cerevisiae deletion strains, locus YOR106W, strain vam3, hits give low values 0.978 | S. cerevisiae deletion strains, locus YOR136W, strain idh2, hits give low values 0.993 | S. cerevisiae deletion strains, locus YOR144C, strain elg1, hits give low values 0.995 | S. cerevisiae deletion strains, locus YOR184W, strain ser1, hits give low values 0.958 | S. cerevisiae deletion strains, locus YOR231W, strain MKK1, hits give low values 0.898 | S. cerevisiae deletion strains, locus YOR265W, strain rbl2, hits give low values 0.994 | S. cerevisiae deletion strains, locus YOR270C, strain vph1, hits give low values 0.938 | S. cerevisiae deletion strains, locus YOR290C, strain snf2, hits give low values 0.937 | S. cerevisiae deletion strains, locus YOR316C, strain cot1, hits give low values 0.999 | S. cerevisiae deletion strains, locus YPL051W, strain arl3, hits give low values 0.994 | S. cerevisiae deletion strains, locus YPL055C, strain LGE1, hits give low values 0.99 and 0.992 | S. cerevisiae deletion strains, locus YPL078C, strain atp4, hits give low values 0.979 | S. cerevisiae deletion strains, locus YPL106C, strain sse1, hits give low values 0.994 | S. cerevisiae deletion strains, locus YPL240C, strain hsp82, hits give low values 0.993 | S. cerevisiae deletion strains, locus YPL241C, strain CIN2, hits give low values 1 | S. cerevisiae deletion strains, locus YPR119W, strain clb2, hits give low values 0.977 | S. cerevisiae deletion strains, locus YPR141C, strain kar3, hits give low values 0.961 | S. cerevisiae deletion strains, locus YPR163C, strain tif3, hits give low values 0.987 | S. cerevisiae deletion strains, locus YPR167C, strain met16, hits give low values 0.986 | S. cerevisiae deletion strains, strain wtn01, hits give low values 1.01 | S. cerevisiae strains, strain wild type, hits give low values 1
active: S. cerevisiae deletion strains, locus YLR113W, strain HOG1, hits give low values 0.757 | S. cerevisiae deletion strains, locus YNL298W, strain CLA4, hits give low values 0.848 | S. cerevisiae deletion strains, locus YPL256C, strain CLN2, hits give low values 0.807
